Values joined by “and” are separate entries in the source; they are usually repeats but may differ in a detail not shown here. Equal values may be shown once. Active and inactive are the calls of the source.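 How the source made its calls, unless noted: active means compounds whose cell count with miR-34 switched on is under 0.7 times the count with it off; inactive means the rest.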

Experiment [1] is described as follows: compounds altering viability of human ES cells (AID 493140; call rule not given here;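 further: cells exposed to compounds for four days before counting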). The settings on record: human embryonic stem cell survival screen; stronger effect = higher value.
A short description of experiment [2]: P. berghei load reduction in hepatocytes – cell-based, HepG2, luciferase luminescence, HepG2 viability, primary screen (AID 624349; in the data active means parasite load remaining mostly below about 12%, no sharp cut-off; inactive means mostly above about 10%;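 further: 100% = mean of DMSO negative control wells on the same plate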). The settings on record: P. berghei liver stage in HepG2, luciferase luminescence, concentration not given here; parasite load remaining: stronger effect = lower value; viability: measured here: HepG2 viability without parasites.
A short description of experiment [3]: Wnt pathway potentiators raising nuclear beta-catenin – imaging, WNT3A-conditioned medium, mouse C2C12, NPC library, primary screen (AID 1117326; in the data active means nuclear beta-catenin stimulation mostly above about 4.2%, no sharp cut-off; inactive means mostly below about 10%). The conditions noted are these: stronger effect = higher value.
The nature of experiment [4]: stimulators of insulin release from INS-1E, primary screen, cell-based, 5 mM glucose, NPC library (AID 1117329;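 active means compound raises insulin release from rat beta cells at 5 mM glucose, no numeric limit stated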). The settings on record: rat INS-1E insulin secretion, at 10 µM, stronger effect = higher value.
The nature of experiment [5]: growth inhibition of GSK3B-pretreated HCT116 cells – cell-based, CellTiter-Glo, 0.2 to 20 µM (AID 1117336;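 active means compounds lowering colon cancer cell viability after pretreatment blocking the GSK3B kinase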). The conditions noted are these: HCT116 viability after GSK3B inhibitor, at 20 µM, stronger effect = higher value.
The nature of experiment [6]: inhibition of endothelial tube formation, primary screen, imaging, VEGF stimulated, CD31 staining, tube area, NPC library (AID 1117340;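 active means compound that reduces growth-factor-driven endothelial tube area in a mixed cell culture, no cutoff stated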). The conditions noted are these: VEGF-stimulated ADSC/ECFC co-culture, at 10 µM, stronger effect = higher value.
Experiment [7] can be described thus: GLP1 release stimulators, primary, NCI-H716, NPC library (AID 1117341;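 active means compound raises GLP1 secretion from the human gut endocrine cells, with no numeric limit stated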). The conditions noted are these: NCI-H716 cells, at 10 µM, stronger effect = higher value.
The nature of experiment [8]: HCT116 colon cancer cell growth inhibition, primary screen, CellTiter-Glo luminescence, NPC library (AID 1117342;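 active means compounds that lower survival of HCT116 colon cancer cells in the luminescence readout, no numeric limit stated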). The conditions noted are these: at 20 µM (top of the series).
Experiment [9] is described as follows: reduced SW480 viability measured with CellTiter-Glo, NPC library, primary (AID 1117343;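 active means compounds that lower viability of the colon cancer cells in the luminescence readout, with no numeric limit stated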). The conditions noted are these: CellTiter-Glo luminescence; at 20 µM (top of the series) unless noted. Background: In ATP-based viability assays light output follows the ATP content of the culture.
Experiment [10] can be described thus: NPC library primary testing for decreased DLD-1 cell viability via CellTiter-Glo (AID 1117346;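 active means compounds that lower survival of DLD-1 colon cancer cells in the luminescence readout, no cutoff given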). The settings on record: DLD-1 viability, CellTiter-Glo luminescence; at 20 µM (top of the series).
The nature of experiment [11]: EMT-state selective cytotoxicity in co-culture – imaging, PC-3E GFP, TEM4-18 mCherry, primary screen (AID 1345086;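 active means compounds killing one labelled cell type while sparing the other, by normalised counts and ratio limits, not self-fluorescent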;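 on all read-outs here: cells exposed to compound for 72 h before imaging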;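 on red/green cell ratio (normalised): normalised mesenchymal count divided by normalised epithelial count so high means epithelial killing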). The conditions noted are these: PC-3E GFP / TEM4-18 mCherry co-culture, imaging cell counts, at 1 µM; for red/green cell ratio (normalised): actives lie on both sides, counts scaled to control wells, 1 = unselective.
Experiment [12] can be described thus: viability loss with induced miR-34 in A549 – imaging, A549 dox-inducible miR-34, nuclei and caspase counts, primary screen (AID 1347080). The settings on record: A549 miR-34 inducible, Hoechst nuclei count, 48 h.
A short description of experiment [13]: MELAS cybrid and Rieske KO viability enhancers – cell-based, MELAS cybrids, Rieske KO mouse fibroblasts, CellTiter-Glo, primary screen (AID 1508586;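 active means mean z-score across replicates of 1.96 or higher in either the MELAS or the Rieske mutant cell line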;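 further: z relative to plate mean and SD of compound and empty wells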). The settings on record: low glucose.
Experiment [14] concerns the target NAD(+) hydrolase SARM1 (Homo sapiens) (UniProt Q6SZW1). Nature of the experiment: blocking NAD cleavage by SARM1 SAM-TIR – cell lysate, NAD-Glo luminescence (AID 1508614;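 active means compound whose remaining NAD level is above about 45 nM, limit read from the data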). The conditions noted are these: SAM-TIR HEK293T lysate NADase, at 1 µM, stronger effect = higher value.
The mark [15] stands for this setting: measured here: epithelial PC-3E GFP cell survival.
Where [16] appears, read: measured here: mesenchymal TEM4-18 mCherry cell survival.
Where [17] appears, read: stronger effect = lower value, cell number ratio, induced over uninduced.
Where [18] appears, read: measured here: relative caspase fold change +Dox/-Dox.
[19] abbreviates: measured here: total cells with miR-34 induction, stronger effect = lower value.
Setting [20] is: measured here: total cells without miR-34 induction.
Setting [21] is: MELAS cybrid survival, CellTiter-Glo 48 h, stronger effect = higher value.
Where [22] appears, read: Rieske KO mouse fibroblast survival, CellTiter-Glo 72 h.

Sequence of NAD(+) hydrolase SARM1 (Homo sapiens) (Q6SZW1 whole entry, looked up): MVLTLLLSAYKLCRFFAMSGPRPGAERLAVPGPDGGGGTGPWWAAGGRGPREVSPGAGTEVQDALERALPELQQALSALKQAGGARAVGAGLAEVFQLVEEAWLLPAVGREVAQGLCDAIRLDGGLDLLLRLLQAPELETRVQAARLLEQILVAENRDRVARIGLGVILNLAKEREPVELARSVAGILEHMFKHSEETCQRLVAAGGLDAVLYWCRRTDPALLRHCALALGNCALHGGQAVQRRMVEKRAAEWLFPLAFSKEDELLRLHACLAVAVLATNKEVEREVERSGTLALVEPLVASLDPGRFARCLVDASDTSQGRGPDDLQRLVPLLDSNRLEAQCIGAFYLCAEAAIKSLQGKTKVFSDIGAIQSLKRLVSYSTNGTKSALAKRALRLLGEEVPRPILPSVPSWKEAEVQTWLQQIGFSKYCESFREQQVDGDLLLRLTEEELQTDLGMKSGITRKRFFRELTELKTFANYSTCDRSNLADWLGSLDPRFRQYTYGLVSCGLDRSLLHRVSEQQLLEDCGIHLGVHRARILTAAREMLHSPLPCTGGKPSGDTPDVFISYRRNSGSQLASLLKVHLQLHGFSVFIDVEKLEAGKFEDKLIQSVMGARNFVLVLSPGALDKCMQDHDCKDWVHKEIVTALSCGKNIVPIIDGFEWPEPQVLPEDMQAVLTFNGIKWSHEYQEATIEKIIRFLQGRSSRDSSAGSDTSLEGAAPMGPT

As for `O=C(CCCN1CCC(O)(c2ccc(Br)cc2)CC1)c1ccc(F)cc1`, in [1], the survival was 1.83 (inactive). The parasite load remaining in [2] was 37.2% (inactive) and 72.5% (inactive) and 17.9% (inactive). Besides, in experiment [2], the viability was 92.9% and 75.9% and 90.4%. Further, the nuclear beta-catenin stimulation in experiment [3] (at 10 µM) was 10.3% (inactive); in experiment [3] (stimulation, at 2 µM) it was 1.8%. Also, in experiment [4], the insulin secretion stimulation is 5.6% (active). For the same molecule, in experiment [5], the viability decrease was -4.9% (inactive). The tube area decrease in experiment [6] was 24.2% (inactive). The GLP1 secretion stimulation in experiment [7] is 2.1% (inactive). For the same molecule, in [8], the inhibition of viability is 46.1% (inactive). For the same molecule, the viability decrease (inhibition) in experiment [9] is 93.1% (active); in [10], 54.3% (active). In addition, in experiment [11], the red/green cell ratio (normalised) was 0.73 (inactive). Besides, the normalised cell number was found to be 1.27 in [11] (setting [15]) and 0.93 in experiment [11] (setting [16]). Besides, the fold change was 0.861 (inactive) and 0.851 (inactive) in experiment [12] (setting [17]); 1.31 and 4.03 in experiment [12] (setting [18]). In addition, the cell count in [12] (setting [19]) is 8070 and 10200; in [12] (setting [20]) it was 9380 and 12000. Moreover, the z-score in experiment [13] (setting [21]) is 0.333 (inactive); in [13] (setting [22]), 0.0415. Moreover, the remaining NAD in [14] is 10 nM (inactive).
Turning to `CN1C(=O)OC(C)(C)C1=O`, in experiment [1], the survival was 8.08 (inactive). The parasite load remaining in experiment [2] is 83.9% (inactive) and 86.8% (inactive) and 50.6% (inactive). Further, the viability in experiment [2] was 107% and 78.1% and 129%. The nuclear beta-catenin stimulation was 1.4% (inactive) in experiment [3] (at 10 µM) and -0.1% in [3] (stimulation, at 2 µM). In experiment [4], the insulin secretion stimulation was 1% (inactive). Further, the viability decrease in experiment [5] is 31.5% (inactive). For the same molecule, in experiment [6], the tube area decrease was 13.2% (inactive). For the same molecule, the GLP1 secretion stimulation in experiment [7] is -0.3% (inactive). The inhibition of viability in experiment [8] is 28% (inactive). The viability decrease (inhibition) was 54.4% (active) in experiment [9] and 87.4% (active) in [10]. Also, the red/green cell ratio (normalised) in [11] was 0.94 (inactive). Besides, the normalised cell number in experiment [11] (setting [15]) came to 0.96; in experiment [11] (setting [16]), 0.9. In addition, the fold change in experiment [12] (setting [17]) was 0.862 (inactive) and 0.885 (inactive); in experiment [12] (setting [18]) it was 1.14 and 3.65. The cell count in experiment [12] (setting [19]) is 9130 and 11500; in experiment [12] (setting [20]), 10600 and 13000. Besides, the z-score is 0.482 (inactive) in experiment [13] (setting [21]) and -0.121 in experiment [13] (setting [22]). Moreover, the remaining NAD in experiment [14] is 10 nM (inactive).
Take `N=C(N)N1CCc2ccccc2C1`: the survival in [1] was 9.58 (inactive). Moreover, the nuclear beta-catenin stimulation in experiment [3] (at 10 µM) is 0.5% (inactive); in [3] (stimulation, at 2 µM) it was 0.9%. The insulin secretion stimulation in [4] was 1.35% (inactive). For the same molecule, the viability decrease in experiment [5] was 12.1% (inactive). Further, the tube area decrease in [6] was -0.3% (inactive). Moreover, the GLP1 secretion stimulation in [7] is 3.1% (inactive). In experiment [8], the inhibition of viability is 9.2% (inactive). For the same molecule, the viability decrease (inhibition) was 5.1% (inactive) in experiment [9] and 0% (inactive) in experiment [10]. Further, the red/green cell ratio (normalised) in experiment [11] is 0.87 (inactive). The normalised cell number in [11] (setting [15]) came out at 1.22; in experiment [11] (setting [16]) it was 1.07. The fold change was 0.813 (inactive) and 0.913 (inactive) and 0.943 (inactive) in experiment [12] (setting [17]); 1.55 and 2.39 and 2.81 in [12] (setting [18]). Further, the cell count is 8490 and 11800 and 9640 in experiment [12] (setting [19]); 10400 and 13000 and 10200 in [12] (setting [20]). Besides, the z-score in experiment [13] (setting [21]) is 0.0225 (inactive) and -0.468 (inactive); in experiment [13] (setting [22]), -0.12 and -1.06. In experiment [14], the remaining NAD was 10 nM (inactive).
`COc1cc(C(=O)N2CCOCC2)cc(OC)c1OC`: the parasite load remaining in [2] is 75.3% (inactive). In addition, the viability in experiment [2] was 105%. Moreover, the nuclear beta-catenin stimulation in experiment [3] (at 10 µM) is 0.3% (inactive); in experiment [3] (stimulation, at 2 µM), -0.7%. For the same molecule, the insulin secretion stimulation in experiment [4] was -1.8% (inactive). Further, in experiment [5], the viability decrease is 14.1% (inactive). The tube area decrease in [6] was -2.8% (inactive). Besides, in experiment [7], the GLP1 secretion stimulation was 6.1% (inactive). Besides, the inhibition of viability in experiment [8] was -2.4% (inactive). Moreover, the results for the viability decrease (inhibition) in [9] and in [10] were 30.7% (inactive) and 20.1% (inactive), respectively. Further, the red/green cell ratio (normalised) in experiment [11] was 1.06 (inactive). The results for the normalised cell number in [11] (setting [15]) and in [11] (setting [16]) were 1.01 and 1.07, respectively. Besides, the fold change in [12] (setting [17]) is 0.951 (inactive); in experiment [12] (setting [18]), 1.55. For the same molecule, the cell count in experiment [12] (setting [19]) was found to be 11700; in experiment [12] (setting [20]) it was 12300. In addition, the z-score in experiment [13] (setting [21]) is 0.673 (inactive); in experiment [13] (setting [22]), 0.477. For the same molecule, the remaining NAD in [14] was 10 nM (inactive).

As a reminder, the viability is a read-out of living cells in per cent, often relative to untreated cells.

The values above are taken from PubChem BioAssay.
